# Compound activity from PubChem.
# DRD3 agonist: D3 dopamine receptor (human) agonism | P35462 | max activation, % | actives 0.58% (n = 410,000) | AID 652048 | D3R DiscoveRx beta-arrestin cells, luminescence, 90 min; in the data active = max activation above about 30%; also: 0% is about no effect
#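 Cells at 1500/well, incubated overnight, then treated with pinned compounds (dopamine as control) for 90 min at 37 degrees C. DiscoveRx reagent added for 30 - 60 minutes at room temperature; luminescence read.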
# D3 antag: antagonists of human D3 dopamine receptor; D3R cells, DiscoveRx beta-arrestin luminescence, antagonist mode; hits give low values; max response, negative = inhibition, %; AID 652054; P35462; actives 2.5% (n = 360,000); in the data active = max response below about -50%; inconclusive = no clear call, values can overlap the other calls; also: % is scaled to controls: 0 for no effect and ±100 for the full control effect
#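 Cells expressing the human receptor were seeded at 1500 cells/well, incubated overnight at 37 degrees C in 5% CO2, then exposed to library compounds with dopamine controls for 90 minutes at 37 degrees C before luminescent detection.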
# CBFb RUNX1 block: blocks binding between human CBF-beta and RUNX1; AlphaScreen CBFb-His/RUNX1-biotin binding, biochemical; 230,000 tested, under 10 active; Potency, µM (series often up to 59.8 µM), inactives show at the top dose activity, negative = inhibition, most hits filed as inhibitors; AID 1477; also: % of control where 0% means no effect
#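 Bead-based AlphaScreen assay; binding partners His-tagged CBF-beta and biotinylated RUNX1 at 30 nM each. Compound exposure 15 min after a 20-min protein preincubation; bead step 90 min; all steps at room temperature.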
# a7 integrin act: integrin-mediated muscular dystrophy alleviation activation | alpha7betagal myoblasts, beta-gal FDG fluorescence, 48 h | Potency, µM (top dose mostly 38.3 µM), without a hit: at the highest dose activation, most hits filed as activators | actives 0.064% (n = 350,000);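 also: potency is read from the fitted curve at half-maximal effect; 100% = response of the positive control SU9516; nearly all actives have a fitted effect of over 60% in size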
#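 alpha7betagal+/- myoblasts (passage 13, 250/well) treated 48 h at 37C with compounds at 1:260 dilution of DMSO stock. Lysed, then beta-galactosidase activity read as FDG fluorescence (ex 480/em 540) after 30 min, with pre-read for autofluorescence.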
# PTHR1 agonist: agonists of human PTHR1 parathyroid hormone receptor; HEK293 GP2 PTHR1 cells, GloSensor cAMP luminescence, 1 h; Potency, µM (doses to about 115 µM), inactives show at the highest dose activation, actives largely listed as activators; actives 0.075% (n = 410,000); also: potency is read from the fitted curve at half-maximal effect; nearly all actives have a fitted effect of over 55% in size
# Target sequence (Q03431 whole entry, looked up): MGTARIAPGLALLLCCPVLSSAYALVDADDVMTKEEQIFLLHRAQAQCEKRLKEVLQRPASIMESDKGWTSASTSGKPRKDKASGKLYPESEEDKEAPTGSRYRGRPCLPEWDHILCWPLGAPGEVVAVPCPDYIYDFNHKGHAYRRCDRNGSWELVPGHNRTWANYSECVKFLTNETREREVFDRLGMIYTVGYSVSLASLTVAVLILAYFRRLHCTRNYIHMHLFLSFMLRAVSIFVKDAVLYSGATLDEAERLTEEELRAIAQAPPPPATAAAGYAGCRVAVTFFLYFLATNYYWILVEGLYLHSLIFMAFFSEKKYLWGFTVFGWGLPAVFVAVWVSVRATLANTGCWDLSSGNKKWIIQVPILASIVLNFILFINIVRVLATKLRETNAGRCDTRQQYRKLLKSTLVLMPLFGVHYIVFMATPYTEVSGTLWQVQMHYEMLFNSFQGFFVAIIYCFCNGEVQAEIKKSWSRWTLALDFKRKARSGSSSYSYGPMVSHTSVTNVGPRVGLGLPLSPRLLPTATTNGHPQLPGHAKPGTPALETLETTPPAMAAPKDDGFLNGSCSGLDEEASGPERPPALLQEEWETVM
#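 HEK-293-derived GP2 cells expressing PTHR1 and a GloSensor cAMP reporter, 3,000/well, plated overnight, given luciferin plus IBMX (each 0.5 mM as added) for 1 h at 37 °C, then compound for 1 h at 37 °C. Luminescence was read after 15 min at room temperature.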
# MBNL1-CUG inh: blocks human MBNL1 binding to CUG repeat RNA; Q9NR56; TR-FRET MBNL1-His/biotin-(CUG)12 binding, 665/545 ratio; Potency, µM (top dose mostly 57.5 µM), for the others: at the highest dose activity change, negative = inhibition, most hits filed as inhibitors; actives 0.036% (n = 280,000); active = well fitted inhibition curve with a large enough effect in the signal ratio, with a control signal flat, not every such curve was filed as active; inconclusive = small, poorly fitted or top-dose-only effect, or effect the other way, or a change in a side signal; inactive = no such curve, though single readings can be large or run the other way; the % refers to the signal ratio; also: potency is read from the fitted curve at half-maximal effect; % is scaled to controls: 0 for no effect and ±100 for the full control effect
#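 Compounds (final 92 nM to 58 uM) are added to His-tagged MBNL1 and biotin-(CUG)12, then terbium anti-His antibody and streptavidin-XL665 (5 nM final). After 60 min at room temperature, the 665/545 nm ratio is read.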
# * = called active by the depositor; i = inactive; ? = inconclusive; . = not tested or not shown; ! = repeats disagree; [ ] = another dose, or the depositor's remark. In the library only some 2.8% were active in any assay of this set; here they are far more common. Unless noted, calls follow the shape of the dose curve; as a rule, active = well fitted curve in the direction sought with a large enough effect; inconclusive = small, poorly fitted or top-dose-only effect, or another doubt; inactive = no such curve, though single readings can be large; an effect the other way counts as inactive or inconclusive.
SMILES,DRD3 agonist,D3 antag,CBFb RUNX1 block,a7 integrin act,PTHR1 agonist,MBNL1-CUG inh
OCC1(CCc2ccccc2)CCN(C/C=C/c2ccccc2)CC1,-23,-54*,.,-57%,-21%,-5%
COC(=O)Nc1ccc(SCC(=O)c2cccc([N+](=O)[O-])c2)cc1,-5,-60*,.,-39%,-28%,?
CCOC(=O)c1ccc(-n2c(=S)sc3c(=O)[nH]c(C)nc32)cc1,51*,42,3%,-47%,-13%[57.5 µM],8%
COc1ccccc1N1CCN(CC(O)c2c(C)[nH]c3ccccc23)CC1 (stereo not drawn),-6,-79*,.,-34%,i,1%
O=C(CC(=O)c1ccccc1)Nc1cc(C(F)(F)F)ccc1Cl,-3,0,-4%,-5%,-42%,-7%
O=S1(=O)C=C[C@@H](COCc2ccccc2)N1Cc1ccc(Br)cc1,-10,-51*,.,.,-37%,.
C#CCN1CCc2onc(-c3ccc(Br)cc3)c2C1=O,8,4,.,.,-56%,.
CCc1ccc(-n2c(=S)sc3c(=O)[nH]c(SCC(=O)NC4CCCCC4)nc32)cc1,-2,-51*,.,19%,-8%,.
COc1ccc(CN2CC(COCc3ccccc3)Oc3ccccc3S2(=O)=O)cc1 (stereo not drawn),41*,0,.,-2%,-22%,.
Cn1c(-c2ccccc2)cnc1SCC(=O)N1CCCc2ccccc21,-6,12,12%,18%,-13%,.
O=C(Nc1cnc2ccccc2c1)N1CCCCC1,-7,0,3%,5%,-9%[57.5 µM],7%
COc1ccc(C[C@H]2CN3C(=NC[C@@H]3C(C)C)N2C[C@H](C)NC(=O)c2ccc(C)c(Br)c2)cc1,-60,-76*,4%,-52%,12%,-6%
CN(CC(=O)Nc1ccc(Cl)cc1)C(=O)C1=COCCO1,-7,6,.,27%,i,.
CN(c1ccccc1)S(=O)(=O)c1ccc(C(=O)NCC(c2ccco2)N2CCCCC2)cc1 (stereo not drawn),-16,?,.,-14%,15%,.
O=C(C1CCCN(Cc2ccncc2)C1)N1CCc2ccccc2C1 (stereo not drawn),-7,-72*,4%,3%,i,4%
CCOC(=O)c1cnc2ccc(OC)cc2c1Nc1ccc2c(c1)OCCO2,0,-70*,5%,-56%,-95%,8%
O=C(c1cc(-c2ccncc2)nc2ccc(Cl)cc12)N1CCN(Cc2ccc3c(c2)OCO3)CC1,2,21,-8%,13%,-13%,5%
C=CCOC(=O)C(C(C)=O)C(NC(=O)OC)c1ccco1 (stereo not drawn),.,.,8%[13.1 µM],.,.,.
COC(=O)c1ccccc1NC(=O)CSc1nnc(-c2cccnc2)n1N,0,-8,18%,39%,-8%,-7%
COc1cccc(NC(=O)c2csc3c2CCCCC3)c1,44*,.,.,.,-5%,.
CCCc1nnc(NC(=O)c2nc(S(=O)(=O)Cc3cccc(C)c3)ncc2Cl)s1,-8,-68*,.,-11%,-96%,10%
Cc1ccc(CNC(C)c2ccccc2)cc1 (stereo not drawn),-8,-55*,0%,6%,24%,-3%
Cc1cccc(OCC(=O)NNC(=O)CCN2CCN(c3ccccc3)CC2)c1C,-9,-83*,.,-45%,i,.
CCn1c(CNc2ccc(Cl)cc2)nnc1SCC#N,-2,27,-9%,8%,i,-1%
Cc1cc(C)c(S(=O)(=O)N2CCN(c3ccc([N+](=O)[O-])c(NCc4ccco4)c3)CC2)c(C)c1,-16,-24,-3%,15%,21%,-6%
SMILES,DRD3 agonist,D3 antag,CBFb RUNX1 block,a7 integrin act,PTHR1 agonist,MBNL1-CUG inh
CC(=O)C1=C(C)Nc2ncnn2C1c1cccc(Br)c1 (stereo not drawn),-8,-14,.,-24%,i,-4%
CC1(C)CC(=O)C2=C(C1)OC1=C(C(=O)CC(C)(C)C1)C2c1cccc([N+](=O)[O-])c1,-13,-78*,.,-27%,i,.
Cc1onc(-c2ccccc2)c1C(=O)NCc1cccnc1,2,-75*,10%,-10%,i,-5%
Cc1[nH]c2c(Cl)cccc2c(=O)c1CN1CCCCCC1,-15,-90*,.,38%,i,-14%
Cc1ccc(Cl)c(OCCCCN(C)Cc2ccccc2)c1,-63,-90*,-2%,-56%,-6%[57.5 µM],-4%
CC(C)NCCCOc1ccc(Cl)cc1Br,3,-73*,-4%,-65%,i,-8%
CCOC(=O)c1c(-c2cccs2)csc1NC(=O)CCCC(=O)O,44*,-5,1%,2%,i,37%
C=CCn1c(CNC(=O)c2ccccc2F)nnc1SCC(=O)NC(C)c1ccccc1 (stereo not drawn),7,-8,20%,30%,-20%,-4%
CC(c1ccco1)N(C(=O)C12CC3CC(CC(C)(C3)C1)C2)c1ccccn1 (stereo not drawn),3,-58*,-9%,18%,i,3%
CC(C)C(C)NC(=O)CN1C(=O)NC2(CCc3ccccc32)C1=O (stereo not drawn),-2,-17,.,0%,-18%,1%
Cc1c(C(=O)N(C)CCCCN2CCOCC2)oc2c(F)cccc12,-15,14,.,1%,i,7%
C[C@@H]1CCC[C@H](C)N1Cc1nc(Cc2ccccc2Cl)no1,9,2,-4%,22%,i,5%
COc1ccc(C(CNC(=O)COc2ccc(Cl)c(C)c2)N2CCCCC2)cc1 (stereo not drawn),-19,-95*,.,-15%,i,-10%
C#C[C@]1(OC(C)=O)CCC2C3CCC4=CC(=O)CCC4C3CC[C@]21C (stereo partly drawn),.,.,6%,.,.,.
CC1=CC(C)(C)n2c(O)c(C3=NC(=S)NC3=O)c3cc(OC(=O)c4cccc5ccccc45)cc1c32,-16,-58*,-1%,-23%,i,-6%
COc1ccc(-c2csc3nc(C)n(-n4cccc4)c(=O)c23)cc1,0,9,1%,-1%,-32%[57.5 µM],5%
CCN(CC)CCSc1nnc2c3ccccc3n(CCc3ccccc3)c2n1,-2,-79*,.,-11%,i,?
CN1CCN(C(CNC(=O)C(=O)Nc2ccc3c(c2)OCCO3)c2ccc(F)cc2)CC1 (stereo not drawn),108*,-1,.,-21%,i,.
Nc1ncnc2c1ncn2[C@H]1C[C@H](O)[C@@H](CO)O1,-17,0,8%,35%,-11%,-23%
CCc1ccc(OCC(O)CN2CCN(c3ccccc3)CC2)cc1 (stereo not drawn),41*!,-57*!,-9%,10%,i,-10%
O=C(NCC1CCCO1)C(c1ccccn1)N(Cc1ccccc1Cl)C(=O)CN1C(=O)c2ccccc2S1(=O)=O (stereo not drawn),7,11,3%,5%,i,-6%
